# Test results from PMC4336329 (PLoS ONE, 2015).
# The campaign covered roughly 310,000 compounds. About 14,000 (4.5%) showed an effect of 50% or more. The effect is printed as a negative number. The sample holds strong results, similar compounds and a random draw of the others, so the mix is not that of the screen.
# Target: human ether-à-go-go-related gene (hERG) potassium channel (human, UniProt Q12809)
# Experiment: primary screen, population patch clamp on CHO cells stably expressing hERG; higher = less effect of the substance
# 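Further: peak tail current of the secondary pulse compared with the same well before compound.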
# Chain of human ether-à-go-go-related gene (hERG) potassium channel (Q12809 whole entry, looked up): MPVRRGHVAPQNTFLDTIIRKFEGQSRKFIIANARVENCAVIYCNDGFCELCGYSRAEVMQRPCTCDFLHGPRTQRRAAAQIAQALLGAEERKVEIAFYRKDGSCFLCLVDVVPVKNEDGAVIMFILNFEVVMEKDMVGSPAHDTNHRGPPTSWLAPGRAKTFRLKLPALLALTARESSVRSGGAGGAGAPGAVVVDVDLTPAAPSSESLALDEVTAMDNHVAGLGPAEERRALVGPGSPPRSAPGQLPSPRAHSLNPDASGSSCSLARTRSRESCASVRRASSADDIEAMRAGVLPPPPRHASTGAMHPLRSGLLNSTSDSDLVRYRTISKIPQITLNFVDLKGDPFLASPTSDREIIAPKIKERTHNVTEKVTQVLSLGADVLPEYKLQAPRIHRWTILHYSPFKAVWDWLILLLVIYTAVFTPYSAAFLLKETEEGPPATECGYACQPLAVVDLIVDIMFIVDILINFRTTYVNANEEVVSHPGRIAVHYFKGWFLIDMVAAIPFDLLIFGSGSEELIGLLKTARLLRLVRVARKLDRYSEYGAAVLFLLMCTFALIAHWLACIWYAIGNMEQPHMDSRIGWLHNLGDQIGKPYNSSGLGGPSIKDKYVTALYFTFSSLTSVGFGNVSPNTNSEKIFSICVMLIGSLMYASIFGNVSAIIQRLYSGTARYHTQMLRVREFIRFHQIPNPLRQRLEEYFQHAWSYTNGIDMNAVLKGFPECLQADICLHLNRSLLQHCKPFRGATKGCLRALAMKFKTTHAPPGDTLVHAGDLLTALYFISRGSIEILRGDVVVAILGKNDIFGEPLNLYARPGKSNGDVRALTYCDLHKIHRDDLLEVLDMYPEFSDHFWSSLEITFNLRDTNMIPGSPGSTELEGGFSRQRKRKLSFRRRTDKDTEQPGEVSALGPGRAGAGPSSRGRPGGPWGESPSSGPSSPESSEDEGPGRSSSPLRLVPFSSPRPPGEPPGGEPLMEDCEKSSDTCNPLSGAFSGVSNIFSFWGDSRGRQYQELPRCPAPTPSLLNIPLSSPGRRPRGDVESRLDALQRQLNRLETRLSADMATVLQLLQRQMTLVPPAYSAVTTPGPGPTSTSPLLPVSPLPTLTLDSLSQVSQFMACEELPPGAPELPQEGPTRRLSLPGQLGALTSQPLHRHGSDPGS
row,Structure (SMILES),"hERG current change (%, negative = inhibition) at 10uM"
1,OCCC1CN(Cc2cnc(-c3ccc(Cl)cc3)nc2)CCN1C1CCCC1 (centres unmarked),-73.5%
2,Cc1nc(SCC(=O)NC(=O)NC(C)(C)C)nc(C)c1C,-8.95%
3,O=C(CCC1CCCN(Cc2ccncc2)C1)NCc1ccc(F)c(F)c1 (centres unmarked),-13.6%
4,CC(C)Cn1c(SCC(=O)N2CCN(S(=O)(=O)c3ccccc3)CC2)nc2ccccc21,0.539%
5,Cc1cc(C)n2cc(CSc3ncn[nH]3)nc2n1,0.809%
6,Cc1ccc(CNC(=O)c2cccc3c2C(=O)c2ccc(N4CCCCC4)cc2S3(=O)=O)cc1,-6.76%
7,CCOc1ccc(C(C(=O)NC2CCCCC2)N(C(=O)Cc2cccs2)c2ccc(-n3cnnn3)c(OC)c2)cc1 (centres unmarked),-15.7%
8,N#Cc1ncc(-c2ccc3c(c2)OCCOCCOCCOCCOCCO3)nc1C#N,-75.3%
9,COC(=O)CSc1nnc(CNC(=O)c2ccc(S(=O)(=O)N3CCOCC3)cc2)n1C,23.7%
10,COc1cc(NC(=O)CSc2c3c(nc4ccccc24)CCC3)cc(OC)c1OC,-7.51%
11,CN(CC(=O)Nc1ccc(Cl)c(C(F)(F)F)c1)C(=O)CCN1C(=O)C2CCCCC2C1=O (centres unmarked),-50.2%
12,CN(C(=O)Cn1c(=O)oc2ccccc21)C1CCCCC1,-1.73%
13,Cc1nc(N2CCN(Cc3nc4ccccc4[nH]3)CC2)c2oc3ccccc3c2n1,-52.1%
14,O=C(Cc1ccccc1)NCC(=O)Nc1ccccc1Br,16.8%
15,O=C(/C=C/c1ccc(F)cc1)NCCCN1CCN(CCCNC(=O)/C=C/c2ccc(F)cc2)CC1,-73.2%
16,O=C(Nc1cc(C(F)(F)F)ccc1Cl)C(Sc1cccc[n+]1[O-])c1ccccc1 (centres unmarked),-14.5%
17,Cc1ccccc1NC(=O)N1CCN(c2ncccn2)CC1,4.15%
18,O=c1c(-c2ccnn2-c2ccc(F)cc2)cnc2n1CCS2,19.9%
19,CN(C)CCP(=O)(c1ccccc1)c1ccccc1,13.4%
20,CCOC(=O)/C(C#N)=C/c1cn(CCC(=O)O)nc1-c1ccc(F)cc1,4.24%
21,Nc1nc2n(n1)C(c1ccco1)CC(c1ccc(Cl)c(Cl)c1)N2 (centres unmarked),-31.4%

row,Structure (SMILES),"hERG current change (%, negative = inhibition) at 10uM"
1,COCCCn1c(C(=O)N2CC(C)OC(C)C2)cc2c(=O)n3cccc(C)c3nc21 (centres unmarked),0.735%
2,CN(C(=O)COC(=O)c1ccccc1C(=O)N1CCN(c2ccccc2)CC1)c1ccccc1,-17%
3,COc1ccc(NC(=O)CCC(=O)Nc2cc(OC)c(NC(=O)c3ccco3)cc2OC)c(OC)c1,20.4%
4,CCN(CC1CCCN(CCc2cccc(OC)c2)C1)C(=O)c1ccc(COC)o1 (centres unmarked),-71%
5,O=C(/C=C/c1ccc(OC(F)F)cc1)OCC(=O)N1CCN(C(=O)c2ccco2)CC1,-71%
6,COc1cc(/C=N/NC(=O)c2cccc(NC(=O)c3ccccc3C)c2)ccc1O,-48.4%
7,CN1CCN(C(c2cccnc2)c2ccc3cccnc3c2O)CC1 (centres unmarked),-4.29%
8,O=C(CN1CCC(n2nnc3cc(F)ccc32)CC1)NC1CCCCC1,-32.8%
9,Nc1[nH]nc2c1NN(c1ccc(Cl)cc1Cl)N2,12.4%
10,Cc1nonc1NC(=O)CSc1nc2ccc(Cl)cc2[nH]1,3.09%
11,CCN1C(=O)C(CC(=O)Nc2ccc(OC)cc2)N(CCCN2CCN(c3ccc(OC)cc3)CC2)C1=S (centres unmarked),-68%
12,CCCCn1c(=O)[nH]c(=O)c2c1nc(-c1ccc(-c3ccccc3)cc1)n2C,20.2%
13,COc1ccc(F)cc1S(=O)(=O)NCC(c1ccc2c(c1)OCO2)N1CCN(C)CC1 (centres unmarked),-45.6%
14,N#CCCn1cc(C(=O)Nc2ccc(C(=O)O)cc2)c(-c2cccs2)n1,21%
15,CCN(CC)C(=O)CSc1nc2ccccc2c(=O)[nH]1,12.5%
16,Cc1ccc(C(=O)NCCc2nc3ccccc3[nH]2)cc1[N+](=O)[O-],-31.8%
17,COc1cc(/C=N/NC(=O)CCN2CCN(c3ccccc3)CC2)cc(OC)c1OC,-22.2%
18,CC(=N)C1=C(O)CC(C)(C)CC1=O,1.84%
19,CC(C)CNC(=S)NC(=O)c1ccc(F)cc1,5.45%
20,CC(C)Cn1nc(C(=O)OCC(=O)NCC(F)(F)F)c2ccccc2c1=O,-78.2%
21,Clc1ccccc1OCCCCN1CCNCC1.O=C(O)C(=O)O,12.7%

row,Structure (SMILES),"hERG current change (%, negative = inhibition) at 10uM"
1,O=c1c2c(nc3c(-c4ccccc4)c[nH]n13)CCC2,10.9%
2,CC(C)C(=O)Nc1nnc(SCc2cccc(F)c2)s1,-8.88%
3,CCOC(=O)c1ccc(-c2ccc3c(c2)CCC3)nc1C,12.6%
4,Cc1ccc(NC2c3ncccc3C(=O)N2C2CCCCC2)cc1 (centres unmarked),5.93%
5,Cc1ccsc1C(=O)c1sccc1C,-3.08%
6,C=CCn1cccc(C(=O)Nc2ccc(C)cc2)c1=O,-7.96%
7,CC1CCCC/C1=N\NC(=S)Nc1cccnc1 (centres unmarked),15.8%
8,O=C1N(CN2C(=O)C3(OCCO3)c3ccccc32)c2ccccc2C12OCCO2,17.1%
9,c1ccc(-c2cn(C[C@H]3CC[C@H](Cn4cc(-c5ccccn5)nn4)O3)nn2)nc1,-9.3%
10,CCn1c(=O)c2sccc2n(Cc2ccc(C)cc2)c1=O,26%
11,C[C@H]1CCCC(=O)CCCCCc2cc(O)cc(O)c2C(=O)O1,-0.0905%
12,C=CCNC(=O)CSc1nnc(-c2cccs2)o1,-0.265%
13,COC(=O)c1ccc(N2C(=O)Nc3ccccc3N2O)cc1,12.5%
14,COc1cc(OC)c(OC)cc1CN1CCN(Cc2ccc(SC)cc2)CC1.O=C(O)C(=O)O,-61.5%
15,Cc1c(CCC(=O)NCCCn2ccnc2)c(=O)oc2c(C)c3occ(C(C)(C)C)c3cc12,-67%
16,CCN(Cc1ccccc1)C(=O)c1ccccc1C,1.76%
17,CCOC(=O)c1sc(=N)n(-c2ccc(OC)cc2)c1C,-4.06%
18,CCOC(=O)c1cnc(SCC(=O)OC)nc1N,52.5%
19,Cc1ccc(Nc2cc(C)nc3ccc(C)cc23)cc1,-37.9%
20,CCN1CCN(CCc2nc3cc([N+](=O)[O-])ccc3n2C)CC1,-16.9%
